From PubChem BioAssay
Rows were chosen to be rich in hits. Some 7.3% of all compounds tested hit in one or more screens of this group.
VACV mCherry inh = vaccinia inhibition (mCherry reporter) | Vaccinia virus mCherry reporter infection, fluorescence | Potency, µM (series often up to 36.5 µM), for the others: top-dose activity change, negative = inhibition, most hits filed as inhibitors | 310,000 tested, 0.63% active | AID 720579; calls by dose curve; tested in A549 cells; further: potency means the concentration at half of the fitted maximal effect; nearly all actives have a fitted effect of over 35% in size
FMDV antiviral = antivirals against foot and mouth disease virus. 410,000 tested, 1.2% active. Potency, µM (titrated, usually from 57.9 µM), for the others: at the highest dose activity change, negative = inhibition, hits mostly inhibitors. FMDV antiviral cell-based qHTS; calls by dose curve; tested in HEK293T cells; further: read-out not given here; potency means the concentration at half of the fitted maximal effect; nearly all actives have a fitted effect of over 45% in size
HCMV antiviral = blocks human cytomegalovirus replication. HFF cells, HCMV-luciferase reporter, 72 h; hits give low values. activity change, negative = inhibition, % at 57.5 µM. 410,000 tested, 4.5% active. AID 1259415; in the data active means activity change below about -60%; inconclusive means no clear call, values can overlap the other calls; inactive means above about -39%
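Luciferase read-out from HCMV-luciferase-infected HFFs (MOI 1 PFU/cell) 72 h post infection at 37C; compounds added after 16 h cell attachment; activity normalized between buffer-only basal and Salinomycin (10uM) inhibitor controls.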
HCV inh = inhibitors of hepatitis C virus infection; Huh7.5.1 HCVcc-Cre infection, luciferase reporter, 44 h; Potency, µM (top dose mostly 41.8 µM), for the others: at the top dose activity change, negative = inhibition, actives largely listed as inhibitors; 340,000 tested, 3.4% active; active means well fitted inhibition curve with a large enough effect; inconclusive means small, poorly fitted or top-dose-only effect, or another doubt; inactive means no such curve, though single readings can be large or run the other way; further: potency means the concentration at half of the fitted maximal effect
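After 44 h co-culture of compound, cells and HCVcc-Cre (~0.5 moi), substrate is added for 15 min at room temperature and luciferase measured over 15 sec. Cells were seeded at 1,000/well and pre-cultured 4 h.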
VACV Venus inh = inhibitors of vaccinia virus (Venus reporter) | Vaccinia virus Venus reporter expression, fluorescence | Potency, µM (series often up to 36.5 µM), for inactives: top-dose activity change, negative = inhibition, hits mostly inhibitors | 330,000 tested, 0.46% active; calls by dose curve; tested in A549 cells; further: potency means the concentration at half of the fitted maximal effect; nearly all actives have a fitted effect of over 30% in size
An asterisk follows results filed as active; i = inactive; ? = inconclusive; nt = not tested or not shown; [ ] = another dose, or the depositor's remark. On the % scale 0 is the no-effect control and ±100 the full control effect.

SMILES | VACV mCherry inh | FMDV antiviral | HCMV antiviral | HCV inh | VACV Venus inh
CCC[C@H]1[C@H](N(Cc2cccs2)Cc2cccs2)CC[C@@]23CCCN2C(=O)CCC[C@@H]13 | nt | nt | 18 | nt | nt
Cn1c(SCC(=O)N2CCN(c3ccccc3)CC2)nnc1-c1cc2ccccc2o1 | nt | 3.5µM* | -66* | ? | nt
O=C(c1ccc(Cl)c(S(=O)(=O)N2CCCC2)c1)N1CCN(c2ccc(F)cc2)CC1 | ? | ? | -87* | ? | -27%
CCOc1cc(C2c3c(-c4cc(C)ccc4O)n[nH]c3C(=O)N2CCCOC(C)C)ccc1O (configuration not stated) | -5%[7.34 µM] | -6% | -68* | nt | -7%[7.34 µM]
CC[C@@H]1[C@H]2CCCC(=O)N3CC[C@@H](C[C@@H]1OC(=O)Nc1ccc4c(c1)OCO4)[C@@H]23 | i | nt | nt | nt | -29%
O=C(NCCCN1CCOCC1)C(=O)N/N=C/c1c2ccccc2cc2ccccc12 | ? | -16% | -93* | 11µM* | ?
Cc1nn(CCCC(=O)NCCc2ccc(Cl)cc2)c(=O)c2c1sc1ccccc12 | -8% | -15% | -16 | nt | -7%
CN(C)c1ccc(-c2nc(NC3CCNCC3)c3ccccc3n2)cc1 | 11µM* | 41% | nt | nt | 11µM*
O=C(CN1C(=O)CCc2cc(S(=O)(=O)N3CCOCC3)ccc21)NCc1ccc(F)cc1 | -12% | 7% | 5 | nt | -3%
COc1ccc(/C=N/NC(=S)Nc2ccccc2[N+](=O)[O-])cc1O | -22% | -2% | -66* | ? | ?
CC(C)c1c(C(=O)NCC(C)(C)N2CCOCC2)cnn1-c1nccc(-c2ccccc2F)n1 | -11% | 0% | nt | nt | -8%
Cn1c(C(=O)NCc2cccc(Cl)c2)cc2oc3ccccc3c21 | -21% | -1% | -64* | nt | 25%
CSc1ccc(C(=O)C2CCCN(Cc3cccnc3)C2)cc1 (configuration not stated) | -5% | ? | -62* | ? | -9%
CN(C)C(=O)CCc1ccc2c3c([nH]c2c1)[C@]1(C)[C@@H](C(=O)N2CCCCC2)C[C@H](CC(=O)NCc2cccc(C(F)(F)F)c2)C(=O)N1CC3 | -29% | -22% | 11 | ? | -25%
Cc1nn(-c2ccccc2)c(N)c1Sc1ccccc1[N+](=O)[O-] | -17% | ? | 0 | ? | -20%
CC(C)N(C(=O)[C@H]1CC(CC(=O)NCCCN(C)C)C(=O)N2CCc3c([nH]c4ccccc34)[C@]12C)C(C)C (some centres not stated) | 0% | -23% | -14 | -13% | -17%
c1coc(Cn2c(SCc3nc4ccccc4[nH]3)nnc2-c2cnccn2)c1 | nt | ? | -36 | -11% | nt
C[n+]1ccc(/C=C/c2c[nH]c3ccc(F)cc23)cc1 | nt | ? | -97* | 1µM* | nt
Cc1ccc(CSCCNC(=O)CN(c2cccc(C)c2C)S(=O)(=O)c2ccccc2)cc1 | -29% | -23% | -4 | nt | -20%
COc1ccc2c(c[n+](C)c3c4cc5c(cc4ccc23)OCO5)c1OC | ? | 10µM* | nt | nt | ?
C=CCc1ccc(OCC(O)CN2CCCCC2)c(OC)c1 (configuration not stated) | -11% | 9% | -11 | -8% | -4%
COc1cccc(/C=N/Nc2ncnc(N)c2[N+](=O)[O-])c1OC | nt | -40% | nt | -12% | nt
Cc1cc(SCC(=O)N/N=C/c2ccc(O)c(O)c2)nc2ccccc12 | ? | 3% | -16 | ? | 2%
Cc1nn(Cc2ccccc2Cl)c2sc(C(=O)Nc3ccccc3N3CCOCC3)cc12 | nt | ? | ? | 13µM* | nt
CCOC(=O)CCN(c1ccccc1)S(=O)(=O)c1cc(-c2cc(C)no2)ccc1C | 0% | -11% | -11 | nt | -7%
SMILES | VACV mCherry inh | FMDV antiviral | HCMV antiviral | HCV inh | VACV Venus inh
CCc1cccc(C)c1NC(=O)c1cnn(-c2ccc(OC)cc2)c1C1CCN(C(=O)OC(C)(C)C)CC1 | -23% | 14% | ? | nt | -20%
COc1cc(NC(=O)COc2ccccc2Cl)ccc1NC(=O)c1cccs1 | -28% | 0% | 45 | 1.1µM* | -16%
CCOC(=O)c1c(C)[nH]c(C(=O)CSc2ccccc2)c1C | nt | 21% | 35 | ? | -29%
CC(C)N1C(=O)C[C@H](S(=O)(=O)c2ccccc2)[C@H]1c1ccccc1 | nt | nt | 32 | nt | nt
Cc1ccc2nc(-c3ccc(NC(=S)NC4CC(C)(C)NC(C)(C)C4)cc3)sc2c1 | -6% | 63% | -102* | ? | -20%
CCN(c1ccccc1)S(=O)(=O)c1cc(C(=O)Nc2ccc(F)c(F)c2)ccc1F | ? | 11µM* | -91* | 4.5µM* | ?
COCC(=O)Nc1sc2c(c1C(=O)OC)CCCC2 | nt | 20% | 47 | 7.1µM* | nt
Cc1ccc(OC(=O)CSc2nnc(-c3ccc4c(c3)OCO4)o2)c(C)c1 | -13% | -16% | -7 | nt | -10%
Cc1ccc(-c2csc(N(CCO)CCCn3c(C(F)(F)F)nc4ccccc43)n2)cc1 | -30% | ? | -64* | 10µM* | ?
COc1ccc(-c2noc(N(c3ccc(F)c(Cl)c3)c3nc(-c4ccc(OC)c(OC)c4)no3)n2)cc1OC | 0% | 7% | -9 | nt | -5%
COc1ccc(OCCCCn2c(-c3ccc(Cl)cc3)nc3ccccc3c2=O)cc1 | -12% | -12% | 0 | nt | -11%
CCS(=O)(=O)c1ccc(N=Nc2ccc(O)c3ncccc23)c(OC)c1 | 7.9µM* | ? | -92* | ? | ?
COc1cc2nc(N3CCCC(O)C3)c(CNCc3ccccc3C(F)(F)F)cc2c(OC)c1OC (configuration not stated) | -11% | -5% | nt | nt | -18%
Cc1ccc(C)c(NC(=O)C2(C)CC3c4ccccc4C2c2ccccc23)c1 (configuration not stated) | -4% | -1% | -105* | 7% | -1%
CC(=O)Nc1ccc(/C=C/c2nc3ccccc3s2)cc1 | 20% | nt | nt | nt | 35%
CCOc1cccc(C2C=C(c3ccc4c(c3)OCO4)NC(c3cccc(Br)c3)N2)c1O (configuration not stated) | 21% | nt | nt | nt | -16%
CN1C(=S)N(c2cccnc2)C(=O)/C1=C\c1ccc(N(C)C)cc1 | ? | ? | -64* | -19% | 25%
Cc1cccc(NC(=O)CSc2nccn2Cc2ccc(F)cc2)c1C | i | -1% | -15 | nt | -6%
CN(Cc1ccccc1)C(=O)c1cccc(NC(=O)Cc2ccc(NC(=O)C3CCCN(C(=O)CCc4ccccc4)C3)cc2)c1 (configuration not stated) | -17% | ? | -2 | -18%[8.37 µM] | -9%
c1ccc(-c2ccc3ccccc3n2)cc1 | i | 53% | 30 | -13% | 3%
CC(NC(=O)COc1ccccc1-c1ccccc1)c1ccccc1 (configuration not stated) | i | ? | -69* | -8% | -6%
CC(C)N(C(=O)[C@H]1CC(CC(=O)NCc2cccc(C(F)(F)F)c2)C(=O)N2CCc3c([nH]c4ccccc34)[C@]12C)C(C)C (some centres not stated) | -27% | ? | 14 | 10µM* | ?
CCCNC(=O)c1sc2c(c1C(=O)Nc1ccccn1)CCCC2 | -19% | -27% | ? | 10µM* | -11%
Cc1ccc(OCC(=O)NCC(=O)OCc2cc(=O)n3nc(CC(C)C)sc3n2)cc1 | 2% | -23% | 5 | nt | 0%
Cc1ccc(Nc2nc(C)c(NC(=O)c3ccc(C)cc3)c(Nc3ccc(C)cc3)n2)cc1 | -20% | -26% | -63* | nt | -13%
COc1ccc(C(NC(C)=O)c2nccc3cc(OC)c(OC)cc23)cc1OC (configuration not stated) | nt | -4% | 17 | 10% | nt
